Compound activity (PubChem)
Shown are actives, neighbours in structure and some others; about 7.5% of the full set was active somewhere.
HCV inhibitor: qHTS Assay for Inhibitors of Hepatitis C Virus (HCV) | Huh7.5.1 HCVcc-Cre infection, luciferase reporter, 44 h | Potency, µM (series often up to 41.8 µM), without a hit: at the highest dose activity change, negative = inhibition, hits mostly inhibitors | 340,000 compounds, 3.4% hits | AID 651820, 2012; note: potency is the fitted concentration of half-maximal effect; % is set by controls: 0 for no effect and ±100 for the full control effect
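Reporter virus HCVcc-Cre (~0.5 moi) infects cells exposed to compound; seeding density 1,000 cells/well with 4 h settling beforehand. Luminescence, 15 sec read, taken 44 h post-infection following a 15 min RT substrate incubation.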
Vaccinia Venus: qHTS for Stage-Specific Inhibitors of Vaccinia Orthopoxvirus: Venus Reporter Primary qHTS; Vaccinia virus Venus reporter expression, fluorescence; Potency, µM (titrated, usually from 36.5 µM), for inactives: top-dose activity change, negative = inhibition, hits mostly inhibitors; 330,000 compounds, 0.46% hits; AID 720580, 2013; calls by dose curve; tested in A549 cells; note: potency is the fitted concentration of half-maximal effect; % is set by controls: 0 for no effect and ±100 for the full control effect; nearly all actives have a fitted effect of over 30% in size
FBPA Giardia inh: qHTS Assay for Inhibitors of Fructose-1,6-bisphosphate Aldolase from Giardia Lamblia; A8B2U2; purified Giardia FBPA; Potency, µM (doses to about 59.6 µM), for the others: top-dose activity, negative = inhibition, most hits filed as inhibitors; 290,000 compounds, 0.71% hits; AID 2451, 2010; note: potency is the fitted concentration of half-maximal effect; % is set by controls: 0 for no effect and ±100 for the full control effect; nearly all actives have a fitted effect of over 55% in size
Target sequence (A8B2U2 whole entry, looked up): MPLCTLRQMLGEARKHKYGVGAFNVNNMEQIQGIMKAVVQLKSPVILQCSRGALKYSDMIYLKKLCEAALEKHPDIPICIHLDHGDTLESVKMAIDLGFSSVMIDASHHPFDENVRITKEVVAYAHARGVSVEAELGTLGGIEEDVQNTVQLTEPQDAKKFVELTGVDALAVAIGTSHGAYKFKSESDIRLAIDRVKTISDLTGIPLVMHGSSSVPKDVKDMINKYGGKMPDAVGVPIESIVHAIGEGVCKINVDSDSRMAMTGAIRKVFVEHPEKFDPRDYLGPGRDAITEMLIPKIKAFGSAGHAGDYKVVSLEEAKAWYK
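40 nM FBPA preincubated 10 min at RT with compound (up to 57.5 uM final), then substrate plus GAPDH/TPI/NAD/arsenate coupling and diaphorase/resazurin added. Fluorescence read after 20 min at RT, 525/598 nm.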
Vaccinia mCherry: qHTS for Stage-Specific Inhibitors of Vaccinia Orthopoxvirus: mCherry Reporter Primary qHTS; Vaccinia virus mCherry reporter infection, fluorescence; Potency, µM (series often up to 36.5 µM), inactives show at the highest dose activity change, negative = inhibition, actives largely listed as inhibitors; 310,000 compounds, 0.63% hits; AID 720579, 2013; calls by dose curve; tested in A549 cells; note: potency is the fitted concentration of half-maximal effect; % is set by controls: 0 for no effect and ±100 for the full control effect; nearly all actives have a fitted effect of over 35% in size
FMDV antiviral: High Throughput Screening for Foot and Mouth Disease Virus Antivirals | FMDV antiviral cell-based qHTS | Potency, µM (titrated, usually from 57.9 µM), inactives show top-dose activity change, negative = inhibition, hits mostly inhibitors | 410,000 compounds, 1.2% hits; calls by dose curve; tested in HEK293T cells; note: read-out not given here; potency is the fitted concentration of half-maximal effect; % is set by controls: 0 for no effect and ±100 for the full control effect; nearly all actives have a fitted effect of over 45% in size
HCMV inh: qHTS Assay for inhibitors of the human cytomegalovirus (HCMV). HFF cells, HCMV-luciferase reporter, 72 h; stronger effect = lower value. activity change, negative = inhibition, % at 57.5 µM. 410,000 compounds, 4.5% hits; in the data active = activity change below about -60%; inconclusive = no clear call, values can overlap the other calls; inactive = above about -39%; note: % is set by controls: 0 for no effect and ±100 for the full control effect
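Steps: HFFs plated, 16 h 37C; compounds added; HCMV-luciferase added to MOI 1 PFU/cell; 72 h 37C; OneGlo reagent, 5 min room temperature; luminescence read, normalized to controls.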
HCV inh confirm: qHTS Assay for Inhibitors of Hepatitis C Virus (HCV): Confirmation Assay for Cherry-picked Compounds | 640 compounds, 78% hits | shares compounds with HCV inhibitor | Potency, µM (top dose mostly 41.8 µM), for the others: top-dose activity, negative = inhibition, most hits filed as inhibitors | HCVcc-Cre infectious virus cell assay, luciferase, inhibition; note: potency is the fitted concentration of half-maximal effect; nearly all actives have a fitted effect of over 80% in size
HCV cytotox: qHTS Assay for Inhibitors of Hepatitis C Virus (HCV): Cytotoxicity Counterscreen for Cherry-picked Compounds; shares compounds with HCV inhibitor; HCV host cell line cytotoxicity counterscreen; Potency, µM (top dose mostly 41.8 µM), for the others: at the highest dose activity change, negative = cytotoxicity, usual class: inhibitors; 640 compounds, 22% hits; AID 720576, 2013;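 note: potency is the fitted concentration of half-maximal effect; 44 h compound exposure; % is set by controls: 0 for no effect and ±100 for the full control effect; nearly all actives have a fitted effect of over 55% in size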
* = called active by the depositor; i = inactive; ? = inconclusive; / = no result given. Unless noted, calls come from the whole dose curve; as a rule, active = well fitted curve in the direction sought with a large enough effect; inconclusive = small, poorly fitted or top-dose-only effect, or another doubt; inactive = no such curve, though single readings can be large; an effect the other way counts as inactive or inconclusive.

SMILES | HCV inhibitor | Vaccinia Venus | FBPA Giardia inh | Vaccinia mCherry | FMDV antiviral | HCMV inh | HCV inh confirm | HCV cytotox
CC(=O)Nc1sc(-c2ccc(Cl)cc2)nc1-c1ccccc1 | ? | -10.8% | -0.4% | -9.6% | -1.7% | 0.0 | / | /
C=C(CN(C)C)C(=O)c1cc(C)ccc1C | ? | 7.08µM* | / | ? | ? | -98.9* | 8.87µM* | 7.91µM*
COc1cc(/C=C/c2nc3ccccc3c(=O)n2-c2ccc(Br)c(C)c2)ccc1O | / | -26.3% | / | -29.0% | -8.7% | 2.7 | / | /
CSc1scc2c1-c1nc(SCC(=O)C(C)(C)C)ncc1CC2 | 8.91µM* | / | -8.7% | / | -5.0% | ? | 25µM* | -15.6%
COc1ccc(Cl)cc1NC(=O)CC(=O)Nc1cc(Cl)ccc1OC | -6.1% | -23.3% | -1.1% | -10.1% | -5.8% | -26.0 | / | /
COc1ccc(OC)c(-c2noc(N3CCN(c4cccc(C)c4C)CC3)n2)c1 | / | -15.0% | / | -8.3% | -20.6% | -7.1 | / | /
CCCC(=O)NC(=S)Nc1ccc(N2CCN(C(=O)c3cccs3)CC2)cc1 | 0.794µM* | -4.2% | 2.0% | -2.3% | ? | -15.6 | ? | 21.9%
CN(C)S(=O)(=O)c1ccc(N2CCCC2)c(C(=O)Nc2nc3ccccc3s2)c1 | ? | -13.0% | -0.6% | ? | 50.3% | 6.8 | / | /
N#Cc1ccccc1CSc1ccc(-c2nc3ccccc3[nH]2)cn1 | 8.91µM* | 0.0% | -0.8% | -3.7% | / | -23.1 | ? | 14.1µM*
CC(=O)Nc1ccc(SCc2ncc(-c3ccccc3)o2)cc1 | -27.5% | -7.0% | 0.6% | -6.2% | 16.1% | 57.2 | / | /
CC(C)CN1C(=O)c2ccc(NC(=O)c3cccs3)cc2C1=O | ? | -17.8% | -3.6% | -24.4% | 10.9% | -26.6 | / | /
CC(=O)Nc1ccc(S(=O)(=O)NC(C)(C#N)C2CC2)cc1 (centres undefined) | 33.7% | 2.2% | -22.3% | -7.2% | -5.2% | -13.5 | / | /
O=S1(=O)c2cc(Cl)ccc2N2CCC[C@@H]2CN1Cc1ccc(Cl)c(Cl)c1 | / | / | / | / | / | 1.9 | / | /
Cc1cc(=O)oc2c3c(cc(OCC(=O)Nc4ccc(CCO)cc4)c12)OC(C)(C)CC3 | 0.708µM* | -10.0% | -25.6% | -3.6% | -20.5% | 3.9 | 22.3µM* | 30.5%
CCCCCCCCCCn1c2c(c(=N)c3c1CCC3)CCC2 | 3.55µM* | 10µM* | -2.3% | 12.6µM* | 17.8µM* | -97.5* | 1.77µM* | 2.23µM*
O=c1oc(=S)oc2c1[C@H](c1ccc(Cl)cc1)O[C@H](C1CC1)C2 | / | 1.7% | / | 3.1% | -19.9% | -16.5 | / | /
CC1Sc2ccc(S(=O)(=O)CCC(=O)Nc3ccc(C(C)C)cc3)cc2NC1=O (centres undefined) | -28.7% | / | 5.5% | / | ? | ? | / | /
CCC(CO)Oc1cc(NC(=O)c2ccc(C)cc2)c2ncn(C(C)C)c2c1 (centres undefined) | ? | -16.9% | / | -25.6% | -9.7% | -7.0 | ? | 16.6%
CCN(CC)C(=O)c1cccc(-c2csc(C(O)c3ccc(F)c(F)c3)n2)c1 (centres undefined) | / | -17.7% | / | 12.5% | ? | -12.1 | / | /
COC(=O)C1=C(c2ccc(-c3ccccc3)c(F)c2)C[C@@H]2CC[C@H]1N2C(=O)NCc1cccc2ccccc12 | ? | -27.4% | / | -11.9% | -18.9% | 86.1 | 11.2µM* | 44.0%
O=S1(=O)c2ccc(Br)cc2N2CCC[C@@H]2CN1Cc1ccc(Cl)cc1 | 8.91µM* | -4.0% | / | -4.8% | ? | -9.8 | ? | 24.0%
C=CCNC(=O)CSc1ncc2c(n1)-c1c(csc1SC)CC2 | -6.2% | -7.8% | ? | -0.7% | -27.5% | -23.4 | / | /
COc1ccc(-c2ccc(SCC(=O)NCc3ccc4c(c3)OCO4)nn2)cc1OC | 2.82µM* | -5.6% | 7.4% | -5.3% | -26.1% | 29.9 | -24.9% | -9.1%
O=C(CCl)Nc1ccc(-c2ccccc2)cc1 | 3.16µM* | / | 0.4% | / | 22.4µM* | 80.7 | 6.28µM* | 8.87µM*
COc1cccc(C(=O)Nc2ccc3c(c2)CCCN3C(=O)c2cccs2)c1OC | 4.47µM* | -14.5% | / | -6.6% | -15.2% | -32.7 | 25µM* | ?
SMILES | HCV inhibitor | Vaccinia Venus | FBPA Giardia inh | Vaccinia mCherry | FMDV antiviral | HCMV inh | HCV inh confirm | HCV cytotox
Cc1cc2nc3n(c2cc1C)C(C)(C(=O)Nc1ccc2ccccc2c1)CCC3 (centres undefined) | / | / | / | / | / | 31.8 | / | /
Cc1nn(Cc2c(F)c(F)c(F)c(F)c2F)c(C)c1NC(=O)c1ccc(COc2ccc(F)cc2)o1 | 2µM* | / | 4.9% | / | ? | ? | 14.1µM* | -23.2%
CN(C(=O)COC(=O)Cc1c(F)cccc1Cl)c1c(N)n(Cc2ccccc2)c(=O)[nH]c1=O | -19.2% | 2.0% | / | -11.1% | 0.0% | 5.3 | / | /
Cn1c(=O)c2c(nc(N/N=C/c3cccnc3)n2Cc2ccc(F)cc2)n(C)c1=O | -3.0% | -6.3% | 3.6% | i | -17.6% | -7.3 | / | /
O=C(Nc1ccn(Cc2ccccc2F)n1)c1ccc(COc2ccc(Br)cc2)cc1 | 6.31µM* | / | -1.5% | / | ? | -102.9* | 4.45µM* | -72.4%
CCOc1ccc(CCNC(=O)c2cc3sccc3n2C)cc1OCC | 6.31µM* | -13.5% | 3.6% | -21.3% | ? | -11.1 | 14.1µM* | ?
Cc1ccc(C)c(C(=O)NCCN(C)C)c1 | 0.8% | / | 6.0% | / | 7.5% | 59.6 | / | /
CCOc1ccc2nc(SCC(=O)NCc3ccc4c(c3)OCO4)[nH]c2c1 | 3.98µM* | / | -2.6% | / | -19.0% | 143.3 | ? | -17.1%
FC(F)(F)c1nc(-c2cccs2)ncc1-c1nnnn1-c1ccc(Cl)cc1 | 5.01µM* | / | -6.8% | / | 11.2µM* | -60.5* | 6.28µM* | -94.3%
CN1OC[C@@H]2CN(C(=S)NCCc3ccccc3)[C@H](c3ccc(N4CCCCC4)cc3)C[C@@H]21 | / | 8.0% | / | 0.4% | -2.9% | -29.6 | / | /
CNC(=O)c1ccc(Nc2nnc(-c3ccc(C)c(S(=O)(=O)NC(C)(C)C)c3)c3ccccc23)cc1 | / | -2.8% | / | -14.9% | 9.9% | 10.7 | / | /
COc1cc(NC(C)CCCN)c2ncccc2c1Oc1ccccc1 (centres undefined) | 7.94µM* | -7.1% | ? | -6.3% | -20.5% | 10.7 | 19.9µM* | -18.0%
CN(C)S(=O)(=O)c1ccc(N2CCCC2)c(C(=O)Nc2nc3ccc(F)cc3s2)c1 | 7.94µM* | -1.0% | -4.8% | -3.8% | 34.7% | 13.7 | ? | -12.8%
